Measured values from PubChem BioAssay (NCI).
This is part of a sample that, as a whole, favours compounds with a hit. Of some 83,000 tested, about 20% had one in any assay.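 For each line, cells grew in 96-well plates with the test compound present at a single concentration for 48 hours.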 Values without a mark were called inactive. The source made the active and inactive calls. How the source made its calls: active means growth percent below 10; inactive means the rest.

Columns and labels:
Assay in all cases: NCI-60 one-dose screen, 48 h (100 = growth as untreated, 0 = no growth, -100 = all killed)
Details in all cases: 10 µM unless noted
HCT-15 colon = test system: HCT-15 colon
HT29 colon = test system: HT29 colon
SNB-75 CNS = test system: SNB-75 CNS
SNB-19 CNS = test system: SNB-19 CNS
U251 CNS = test system: U251 CNS
PC-3 prostate = test system: PC-3 prostate
SK-MEL-5 melanoma = test system: SK-MEL-5 melanoma
UACC-62 melanoma = test system: UACC-62 melanoma
LOX IMVI melanoma = test system: LOX IMVI melanoma
SK-MEL-28 melanoma = test system: SK-MEL-28 melanoma

| SMILES | growth (HCT-15 colon) | growth (HT29 colon) | growth (SNB-75 CNS) | growth (SNB-19 CNS) | growth (U251 CNS) | growth (PC-3 prostate) | growth (SK-MEL-5 melanoma) | growth (UACC-62 melanoma) | growth (LOX IMVI melanoma) | growth (SK-MEL-28 melanoma) |
| --- | --- | --- | --- | --- | --- | --- | --- | --- | --- | --- |
| Cc1nn(-c2ccccc2)c(N2CCOCC2)c1-c1nc2ccc([N+](=O)[O-])cc2[nH]1 | 91.5% | 113% | 95.7% | 103% | 102% | 112% | 95.7% | 83.4% | 92.1% | 102% |
| CCCCOC(=O)c1c(C)[nH]c(/C=C2\N=C(c3ccc[nH]3)C=C2OC)c1C | -1.74% (active) | 1.64% (active) | -20% (active) | 26.6% | 1.25% (active) | 13.9% | -98% (active) | -28% (active) | -65.8% (active) | -14% (active) |
| CCOC(=O)c1cc(C(=O)c2ccc(OC)c(OC)c2)n2ccc(-c3ccccn3)cc12 | 83% | 76.4% | 24.1% | 67.8% | 21.7% | 87% | 37.1% | 83.5% | 84.7% | 71% |
| C[C@H]1[C@H](C)CC[C@]2(C(=O)N3CCN(C)CC3)CC[C@]3(C)C(=CC[C@@H]4[C@@]5(C)C/C(=C/c6ccco6)C(=O)C(C)(C)[C@@H]5CC[C@]43C)[C@H]12 | 32.5% [100 µM] | 26.3% [100 µM] | 62.3% [100 µM] | 47.7% [100 µM] | 17.4% [100 µM] | 29.9% [100 µM] | -46.8% [100 µM] (active) | 32.8% [100 µM] | -6.24% [100 µM] (active) | 35% [100 µM] |
| O=C1CC(c2ccccc2)Cc2nc3ccc(Br)cc3cc21 (stereo not given) | 16% | 2.2% (active) | 36.6% | 27.4% | 18.1% | 32% | 2.1% (active) | 36.2% | 31.5% | 56.7% |
| CN(C)c1cc(NN=C(c2ccc(O)cc2)c2ccc(O)cc2)c([N+](=O)[O-])cc1[N+](=O)[O-] | 46.4% | 114% | 98% | 67.7% | 70.8% | 87.8% | 26% | 71.7% | 43.7% | 81.5% |
| Cc1ccccc1OC(=O)c1cccc(Cl)c1 | 104% | 103% | 86.2% | 109% | 129% | 92.2% | 103% | 105% | 98% | 113% |
| C[C@H]1[C@H](C)CC[C@]2(C(=O)O)CC[C@]3(C)C(=CC[C@@H]4[C@@]5(C)C/C(=C/c6cccnc6)[C@H](O)C(C)(C)[C@@H]5CC[C@]43C)[C@H]12 | 2.04% [100 µM] (active) | -72.1% [100 µM] (active) | -3.83% [100 µM] (active) | 3.05% [100 µM] (active) | -57.2% [100 µM] (active) | 17.4% [100 µM] | -64.4% [100 µM] (active) | -70.3% [100 µM] (active) | -91.8% [100 µM] (active) | -49.1% [100 µM] (active) |
| N#C/C(C(=O)c1ccccc1)=C1/C(=O)Nc2ccc(F)cc21 | 106% | 116% | 78.3% | 98.4% | 104% | 93.3% | 103% | 92.7% | 100% | 108% |
| CC(C)OC(=O)Nc1cc(F)c(F)cc1F | 98.1% | 99.3% | 96.3% | 102% | 99.3% | 99.8% | 102% | 96.6% | 109% | 96% |
| Nc1cc(NN=C(c2ccc(O)cc2)c2ccc(O)cc2)c([N+](=O)[O-])cc1[N+](=O)[O-] | 4.01% (active) | 98.4% | 78.2% | -22.6% (active) | 4.49% (active) | 64.2% | -85.4% (active) | 42.3% | -32.5% (active) | 80.8% |
